Here are results for 16 compounds from PubChem BioAssay (NCATS).

Molecules are shown by their SMILES. “And” between values parts separate entries of the source, which are not always exact repeats. Equal values may be shown once. Records with an inconclusive call do not appear. Where a structure was tested more than once in an assay, its records may differ in their call. Unmarked numbers belong to inactive results. The source made the active and inactive calls. Calls come from the whole dose curve; as a rule, active = well fitted inhibition curve with a large enough effect; inconclusive = small, poorly fitted or top-dose-only effect; inactive = flat fitted curve, though single readings scatter.

Experiment [1] in a line: Drug repurposing screens with cells derived from glioblastoma tumor samples (AID 1345199). Note: nearly all actives have a fitted effect of over 40% in size. The settings on record: GBM patient neurospheres viability, ATP luminescence, 48 h. The essentials: (§1)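 Four patient lines of CD133+ GBM neurospheres were screened at several concentrations; hits were retested in those lines plus three slower-growing GBM lines, using 48-hour treatment and ATP-based viability.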

The test system of a further experiment is astro (control astrocytes). Described as above. The conditions noted are these: viability, ATP luminescence, 48 h; series mostly up to 45.9 µM. The essentials: as §1
[2] abbreviates: at 45.9 µM (top of the series), tumour line B.
The mark [3] stands for this setting: at 45.9 µM (top of the series), tumour line D.
[4] abbreviates: at 46 µM (top of the series), tumour line A.
The mark [5] stands for this setting: at 46.1 µM (top of the series), tumour line C.
% is set by controls: 0 for no effect and ±100 for the full control effect; potency is the fitted concentration of half-maximal effect.

On to `COc1cc2c(c(OC)c1OC)-c1c(cc3c(c1OC)OCO3)C[C@@H](C)[C@](C)(O)C2`, for which the activity, negative = cell killing was -5.29% and -6.75% in experiment [1] (setting [2]); -7.05% and -25.9% in experiment [1] (setting [3]); -25% in experiment [1] (setting [4]); -33.4% and -14.4% in experiment [1] (setting [5]). Further, in experiment [1] (tumour line A), the Potency is 22.4 µM (active). In addition, the Potency result in the experiment with astro was “inactive”.

On to `O=C(OCCO)c1ccccc1O`, for which the activity, negative = cell killing in experiment [1] (setting [2]) was -4.1%; in experiment [1] (setting [3]) it was 8.11%; in experiment [1] (setting [4]), -21.4%; in experiment [1] (setting [5]), -4.97%. In addition, the Potency result with astro was “inactive”.

Regarding `O=P(O)(O)C(O)(Cc1cnc2ccccn12)P(=O)(O)O`, the activity, negative = cell killing is -3.54% in experiment [1] (setting [2]), 2.92% in experiment [1] (setting [3]), -12.2% in experiment [1] (setting [4]) and 2.63% in experiment [1] (setting [5]). Besides, the Potency entry in the experiment with astro is “inactive”.

Take `CO/N=C(\C(=O)N[C@@H]1C(=O)N2C(C(=O)OCOC(=O)C(C)(C)C)=C(/C=C\c3scnc3C)CS[C@H]12)c1csc(N)n1`: the activity, negative = cell killing in experiment [1] (setting [2]) was -2.3%; in experiment [1] (setting [3]) it was -0.209%; in experiment [1] (setting [4]) it was -23.3%; in experiment [1] (setting [5]) it was -3.78%. For the same compound, the Potency result in the experiment with astro was “inactive”.

For the compound `CC(C)(S)C(=O)N[C@@H](CS)C(=O)O`, the activity, negative = cell killing in experiment [1] (setting [2]) is -12.3% and -6.78%; in experiment [1] (setting [3]), -24.6% and -16.1%; in experiment [1] (setting [5]), -15.9% and -10.8%. Moreover, the Potency in experiment [1] (tumour line A) is 39.8 µM (active).

For `CSCC[C@H](NC(=O)[C@H](Cc1ccc(OS(=O)(=O)O)cc1)NC(=O)[C@@H](N)CC(=O)O)C(=O)NCC(=O)N[C@@H](Cc1c[nH]c2ccccc12)C(=O)N[C@@H](CCSC)C(=O)N[C@@H](CC(=O)O)C(=O)N[C@@H](Cc1ccccc1)C(N)=O`, the activity, negative = cell killing in experiment [1] (setting [2]) was -12.8% and -14.6%; in experiment [1] (setting [3]), -10.7% and -3.46%; in experiment [1] (setting [4]), -8.64%; in experiment [1] (setting [5]) it was 9.45% and -3.35%. Besides, the Potency result in the experiment with astro is “inactive”.

With `CC#CCC(C)[C@H](O)/C=C/[C@@H]1[C@H]2C/C(=C/CCCC(=O)O)C[C@H]2C[C@H]1O` (some centres undefined), the activity, negative = cell killing is -8.92% in experiment [1] (setting [2]), -4.73% in experiment [1] (setting [3]) and -5.69% in experiment [1] (setting [5]). The Potency in experiment [1] (tumour line A) was 17.8 µM (active). Moreover, the Potency entry in the experiment on astro is “inactive”.

In the case of `C=C1CC2C3CCC4=CC(=O)C=C[C@]4(C)[C@@]3(F)[C@@H](O)C[C@]2(C)[C@@]1(O)C(=O)COC(C)=O` (some centres undefined), the activity, negative = cell killing in experiment [1] (setting [2]) is -0.0683%; in experiment [1] (setting [3]), 11.1%; in experiment [1] (setting [4]), -20%; in experiment [1] (setting [5]) it was -4.46%. Further, in the experiment with astro, the Potency entry is “inactive”.

Take `CCCC(CCC)C(N)=O`: the activity, negative = cell killing in experiment [1] (setting [2]) was 1.34%; in experiment [1] (setting [3]) it was -12.3%; in experiment [1] (setting [4]) it was -16.5%; in experiment [1] (setting [5]), 0.0882%. In addition, the Potency entry in the experiment on astro is “inactive”.

`CS(=O)(=O)NC(=O)CCC/C=C\C[C@H]1C(=O)C[C@@H](O)[C@@H]1/C=C/[C@H](O)COc1ccccc1`: the activity, negative = cell killing is -2.71% in experiment [1] (setting [2]), -15.8% in experiment [1] (setting [3]), -29.7% in experiment [1] (setting [4]) and 0.501% in experiment [1] (setting [5]). The Potency result in the experiment with astro was “inactive”.

Consider `O=C[C@H](O)[C@@H](O)[C@H](O[C@H]1O[C@H](CO)[C@@H](O[C@H]2O[C@H](CO)[C@@H](O)[C@H](O)[C@H]2O)[C@H](O)[C@H]1O)[C@H](O)CO`, for which the activity, negative = cell killing in experiment [1] (setting [2]) was -5.93%; in experiment [1] (setting [3]), -7.07%; in experiment [1] (setting [4]), -21.5%; in experiment [1] (setting [5]), 5.59%. Besides, the Potency entry with astro is “inactive”.

With `O=P(O)(O)C(Sc1ccc(Cl)cc1)P(=O)(O)O`, the activity, negative = cell killing in experiment [1] (setting [2]) was 3.66%; in experiment [1] (setting [3]), -1.38%; in experiment [1] (setting [4]), -1.1%; in experiment [1] (setting [5]), -7.59%.

`CCCCC(=O)O`: the activity, negative = cell killing in experiment [1] (setting [2]) is -3.62% and -8.26%; in experiment [1] (setting [3]), 6.9% and -1.28%; in experiment [1] (setting [4]) it was -15.7%; in experiment [1] (setting [5]) it was -7.54% and 1.54%. Moreover, the Potency result in the experiment on astro is “inactive”.

On to `CCC(=O)OCC(=O)[C@@]1(OC(=O)CC)[C@H](C)C[C@H]2[C@@H]3CCC4=CC(=O)C=C[C@]4(C)[C@@]3(F)[C@@H](O)C[C@@]21C`, for which the activity, negative = cell killing in experiment [1] (setting [2]) is -7.21%; in experiment [1] (setting [3]), -9.28%; in experiment [1] (setting [5]), -2.15%. For the same compound, the Potency in experiment [1] (tumour line A) is 17.8 µM (active). Also, the Potency entry in the experiment on astro was “inactive”.

Regarding `CC1(C)C2CC[C@]3(C)[C@H](C(=O)C=C4[C@@H]5C[C@@](C)(C(=O)O)CC[C@]5(C)CC[C@]43C)[C@@]2(C)CC[C@@H]1O[C@H]1O[C@H](C(=O)O)[C@@H](O)[C@H](O)[C@H]1O[C@@H]1O[C@H](C(=O)O)[C@@H](O)[C@H](O)[C@H]1O` (some centres undefined), the activity, negative = cell killing in experiment [1] (setting [2]) was -4.03%; in experiment [1] (setting [3]), -9.47%; in experiment [1] (setting [4]) it was -26.6%; in experiment [1] (setting [5]) it was -1.2%. Besides, the Potency entry in the experiment on astro was “inactive”.

Consider `CCN(CC)CCOC(=O)c1ccc(N)cc1Cl`, for which the activity, negative = cell killing is -9.89% in experiment [1] (setting [2]), -17.2% in experiment [1] (setting [3]), -27.9% in experiment [1] (setting [4]) and -6% in experiment [1] (setting [5]). The Potency result with astro is “inactive”.
